Our source for the binding signal values is article PMC7862700, “An all-to-all approach to the identification of sequence-specific readers for epigenetic DNA modifications on cytosine”.

Common to all, as to assay: DAPPL (digital affinity profiling via proximity ligation, sequencing); 10 mM Tris-HCl pH 7.5, 50 mM NaCl, 1 mM DTT, 4% glycerol, room temperature, 30 min; GST-TFs on glutathione beads, 16-mer random dsDNA library, 0.1% formaldehyde crosslink after washing; high values mean tight binding
One test has as its target T1, FLI1 (Homo sapiens, UniProt Q01543 1-452).
T1 sequence: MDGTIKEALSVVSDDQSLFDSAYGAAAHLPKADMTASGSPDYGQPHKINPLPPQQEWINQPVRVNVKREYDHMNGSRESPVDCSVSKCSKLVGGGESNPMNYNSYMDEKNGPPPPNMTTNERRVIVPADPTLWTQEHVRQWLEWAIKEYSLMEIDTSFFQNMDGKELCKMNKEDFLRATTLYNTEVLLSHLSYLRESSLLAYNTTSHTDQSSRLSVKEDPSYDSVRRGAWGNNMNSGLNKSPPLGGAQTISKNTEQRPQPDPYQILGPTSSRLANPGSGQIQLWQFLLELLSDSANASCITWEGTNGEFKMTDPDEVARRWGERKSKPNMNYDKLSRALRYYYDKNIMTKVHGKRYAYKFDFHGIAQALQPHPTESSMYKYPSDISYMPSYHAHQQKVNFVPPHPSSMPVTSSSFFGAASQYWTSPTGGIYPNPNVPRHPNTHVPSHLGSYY
Particulars: protein: recombinant; tags: N-terminal GST; dsDNA, one strand shown. The procedure, abridged:
(§1)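 In yeast, human transcription factors were expressed with a GST fusion, then pulled down on glutathione beads and given DNA barcodes. Pooled with a tag-only sample, they were exposed to 200 nmole of a 16-mer random double-stranded DNA library (Tris/NaCl/DTT/glycerol buffer, room temperature, 30 min), washed, crosslinked with 0.1% formaldehyde, proximity-ligated using BsaI/T4 ligase for 1 h at 37 °C, PCR-amplified and read on an Illumina NextSeq500. Each hexamer's frequency of reads for a factor, divided by the matching frequency for the tag-only sample, gives the binding signal.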

A further test addresses T2, ELK1 (Homo sapiens, UniProt P19419 1-428).
T2 sequence: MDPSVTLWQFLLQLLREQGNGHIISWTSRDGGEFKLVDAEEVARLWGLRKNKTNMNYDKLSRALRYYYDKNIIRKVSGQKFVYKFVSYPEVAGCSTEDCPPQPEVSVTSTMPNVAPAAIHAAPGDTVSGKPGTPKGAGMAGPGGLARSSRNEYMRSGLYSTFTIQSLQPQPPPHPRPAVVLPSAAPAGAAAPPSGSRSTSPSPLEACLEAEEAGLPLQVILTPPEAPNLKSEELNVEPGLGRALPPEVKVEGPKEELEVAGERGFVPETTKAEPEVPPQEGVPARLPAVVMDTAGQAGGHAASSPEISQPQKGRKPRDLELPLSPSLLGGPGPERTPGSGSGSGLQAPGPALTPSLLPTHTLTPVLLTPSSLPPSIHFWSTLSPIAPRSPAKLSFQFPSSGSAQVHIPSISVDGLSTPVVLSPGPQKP
Particulars: protein: recombinant; tags: N-terminal GST; dsDNA, one strand shown. The procedure, abridged: as §1

In a further test the target is T3, GABPA (Homo sapiens, UniProt Q06546 1-454).
T3 sequence: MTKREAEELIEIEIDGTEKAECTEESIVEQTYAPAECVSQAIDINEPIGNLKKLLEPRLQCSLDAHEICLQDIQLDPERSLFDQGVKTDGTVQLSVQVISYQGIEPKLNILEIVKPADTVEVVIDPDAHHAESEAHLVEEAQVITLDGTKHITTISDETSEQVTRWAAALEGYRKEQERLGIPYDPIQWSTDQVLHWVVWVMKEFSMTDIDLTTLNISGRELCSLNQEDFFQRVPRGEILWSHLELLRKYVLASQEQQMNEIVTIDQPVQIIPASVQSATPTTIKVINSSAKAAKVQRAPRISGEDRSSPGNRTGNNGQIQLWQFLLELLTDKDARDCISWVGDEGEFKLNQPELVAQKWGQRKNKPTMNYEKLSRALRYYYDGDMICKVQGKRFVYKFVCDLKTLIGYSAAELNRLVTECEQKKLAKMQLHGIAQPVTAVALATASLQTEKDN
Particulars: protein: recombinant; tags: N-terminal GST; dsDNA, one strand shown. Put shortly:
as §1

The target of the next test is T4, ERG (Homo sapiens, UniProt P11308 1-479).
T4 sequence: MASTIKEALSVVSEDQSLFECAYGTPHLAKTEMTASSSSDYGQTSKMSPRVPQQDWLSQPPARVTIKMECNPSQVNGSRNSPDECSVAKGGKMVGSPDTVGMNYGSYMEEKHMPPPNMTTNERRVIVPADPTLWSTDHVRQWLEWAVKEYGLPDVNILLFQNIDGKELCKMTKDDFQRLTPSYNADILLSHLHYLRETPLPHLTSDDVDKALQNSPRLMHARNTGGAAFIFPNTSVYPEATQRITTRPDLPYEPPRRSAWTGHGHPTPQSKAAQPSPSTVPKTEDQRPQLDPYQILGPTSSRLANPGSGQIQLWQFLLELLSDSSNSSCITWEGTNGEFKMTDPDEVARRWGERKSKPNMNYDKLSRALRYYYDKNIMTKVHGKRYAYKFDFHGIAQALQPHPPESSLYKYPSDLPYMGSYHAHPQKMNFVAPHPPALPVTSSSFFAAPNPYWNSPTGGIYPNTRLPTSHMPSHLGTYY
Particulars: protein: recombinant; tags: N-terminal GST; dsDNA, one strand shown. The procedure, abridged: as §1

A further test has as its target ELF1 (Homo sapiens, UniProt P32519 1-619). Particulars: protein: recombinant; tags: N-terminal GST; dsDNA, one strand shown. Put shortly:
as §1

For another test, the target named is T5, EHF (Homo sapiens, UniProt Q9NZC4 1-300).
T5 sequence: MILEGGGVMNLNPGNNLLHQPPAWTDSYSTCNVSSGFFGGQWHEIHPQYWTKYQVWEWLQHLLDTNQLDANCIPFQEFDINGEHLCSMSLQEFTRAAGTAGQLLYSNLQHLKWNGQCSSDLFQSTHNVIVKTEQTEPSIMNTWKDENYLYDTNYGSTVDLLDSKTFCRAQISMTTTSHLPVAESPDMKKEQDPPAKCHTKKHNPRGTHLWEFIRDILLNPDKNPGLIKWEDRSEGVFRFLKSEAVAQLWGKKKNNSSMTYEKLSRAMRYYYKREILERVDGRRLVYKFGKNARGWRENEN
The settings on record: protein: recombinant; tags: N-terminal GST; dsDNA, one strand shown. Put shortly:
as §1

A further test concerns the target SPI1 (Homo sapiens, UniProt P17947 1-270). The settings on record: protein: recombinant; tags: N-terminal GST; dsDNA, one strand shown. The procedure, abridged:
as §1

In another test the target is SPIB (Homo sapiens, UniProt Q01892 1-262). Particulars: protein: recombinant; tags: N-terminal GST; dsDNA, one strand shown. Put shortly:
as §1

The next test addresses T6, ELK3 (Homo sapiens, UniProt P41970 1-407).
T6 sequence: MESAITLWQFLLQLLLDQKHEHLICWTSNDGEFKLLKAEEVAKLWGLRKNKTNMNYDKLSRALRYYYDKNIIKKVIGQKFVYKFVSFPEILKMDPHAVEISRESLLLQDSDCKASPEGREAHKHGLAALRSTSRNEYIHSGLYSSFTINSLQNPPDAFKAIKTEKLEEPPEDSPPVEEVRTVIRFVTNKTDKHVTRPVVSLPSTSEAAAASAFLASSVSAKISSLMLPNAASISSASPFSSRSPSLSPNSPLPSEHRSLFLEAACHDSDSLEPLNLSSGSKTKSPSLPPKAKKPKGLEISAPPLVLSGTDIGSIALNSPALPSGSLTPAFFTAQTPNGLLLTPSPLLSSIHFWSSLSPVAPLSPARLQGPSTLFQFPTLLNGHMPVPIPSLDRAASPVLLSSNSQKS
Particulars: protein: recombinant; tags: N-terminal GST; dsDNA, one strand shown. Put shortly:
as §1

The next test concerns the target T7, FEV (Homo sapiens, UniProt Q99581 1-238).
T7 sequence: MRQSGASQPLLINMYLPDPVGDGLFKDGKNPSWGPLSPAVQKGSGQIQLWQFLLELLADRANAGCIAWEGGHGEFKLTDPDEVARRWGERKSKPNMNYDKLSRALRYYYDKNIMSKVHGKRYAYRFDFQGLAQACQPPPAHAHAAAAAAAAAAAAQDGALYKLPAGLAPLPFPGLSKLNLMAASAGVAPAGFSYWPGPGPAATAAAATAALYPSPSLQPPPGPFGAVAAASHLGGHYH
Particulars: protein: recombinant; tags: N-terminal GST; dsDNA, one strand shown. The procedure, abridged:
as §1

Another test addresses ETV5 (Homo sapiens, UniProt P41161 1-510). Particulars: protein: recombinant; tags: N-terminal GST; dsDNA, one strand shown. Put shortly:
as §1

Another test addresses HSF1 (Homo sapiens, UniProt Q00613 1-529). Particulars: protein: recombinant; tags: N-terminal GST; chain copies: 3; dsDNA, one strand shown. The procedure, abridged:
as §1

A further test deals with T8, SPIC (Homo sapiens, UniProt Q8N5J4 1-248).
T8 sequence: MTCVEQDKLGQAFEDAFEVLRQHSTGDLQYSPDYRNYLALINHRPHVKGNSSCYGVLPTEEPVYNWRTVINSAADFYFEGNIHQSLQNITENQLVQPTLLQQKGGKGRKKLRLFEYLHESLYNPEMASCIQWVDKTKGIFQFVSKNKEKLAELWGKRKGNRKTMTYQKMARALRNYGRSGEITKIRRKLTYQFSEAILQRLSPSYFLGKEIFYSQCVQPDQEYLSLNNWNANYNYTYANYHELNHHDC
Particulars: protein: recombinant; tags: N-terminal GST; dsDNA, one strand shown. The procedure, abridged:
as §1

The next test has as its target ELF4 (Homo sapiens, UniProt Q99607 1-663). Particulars: protein: recombinant; tags: N-terminal GST; dsDNA, one strand shown. The procedure, abridged:
as §1

A further test addresses T9, ELK4 (Homo sapiens, UniProt P28324-2 1-405).
T9 sequence: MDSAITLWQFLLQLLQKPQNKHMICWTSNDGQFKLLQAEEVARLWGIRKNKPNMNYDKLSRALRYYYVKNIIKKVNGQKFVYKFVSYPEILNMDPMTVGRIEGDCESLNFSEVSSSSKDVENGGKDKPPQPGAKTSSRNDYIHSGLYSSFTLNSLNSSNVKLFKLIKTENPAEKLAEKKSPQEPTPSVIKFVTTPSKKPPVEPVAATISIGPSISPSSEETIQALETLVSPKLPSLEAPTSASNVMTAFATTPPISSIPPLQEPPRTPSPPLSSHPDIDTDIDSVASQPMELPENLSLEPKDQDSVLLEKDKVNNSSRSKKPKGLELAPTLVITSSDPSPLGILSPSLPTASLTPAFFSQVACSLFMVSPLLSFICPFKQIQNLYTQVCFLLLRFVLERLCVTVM
The settings on record: protein: recombinant; tags: N-terminal GST; dsDNA, one strand shown. Put shortly: as §1

Another test has as its target T10, ETV2 (Homo sapiens, UniProt O00321 1-342).
T10 sequence: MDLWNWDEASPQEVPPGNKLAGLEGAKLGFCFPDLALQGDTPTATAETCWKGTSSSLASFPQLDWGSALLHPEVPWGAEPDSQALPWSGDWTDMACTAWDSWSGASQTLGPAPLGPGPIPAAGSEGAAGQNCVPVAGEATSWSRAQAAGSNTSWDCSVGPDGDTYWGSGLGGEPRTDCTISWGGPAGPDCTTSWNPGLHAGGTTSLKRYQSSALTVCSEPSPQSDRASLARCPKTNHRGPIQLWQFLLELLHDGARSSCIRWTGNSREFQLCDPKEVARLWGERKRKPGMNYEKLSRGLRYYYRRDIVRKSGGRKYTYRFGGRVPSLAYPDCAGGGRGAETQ
The settings on record: protein: recombinant; tags: N-terminal GST; dsDNA, one strand shown. The procedure, abridged: as §1

The target of a further test is T11, ELF3 (Homo sapiens, UniProt P78545 1-371).
T11 sequence: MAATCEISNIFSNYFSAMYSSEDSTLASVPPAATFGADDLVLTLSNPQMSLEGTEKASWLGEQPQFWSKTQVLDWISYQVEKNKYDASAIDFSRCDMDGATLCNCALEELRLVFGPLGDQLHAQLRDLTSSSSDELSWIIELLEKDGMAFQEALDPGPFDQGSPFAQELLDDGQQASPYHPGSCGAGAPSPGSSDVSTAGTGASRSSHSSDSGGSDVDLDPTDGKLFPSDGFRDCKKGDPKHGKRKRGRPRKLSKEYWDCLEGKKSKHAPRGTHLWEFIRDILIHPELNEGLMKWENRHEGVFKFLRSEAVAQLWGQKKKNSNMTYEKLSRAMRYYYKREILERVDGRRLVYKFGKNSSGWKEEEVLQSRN
Particulars: protein: recombinant; tags: N-terminal GST; dsDNA, one strand shown. Put shortly:
as §1

The target of another test is CRX (Homo sapiens, UniProt O43186 1-299). Particulars: protein: recombinant; tags: N-terminal GST; dsDNA, one strand shown. The procedure, abridged:
as §1

In the next test the target is ETV1 (Homo sapiens, UniProt P50549 1-477). Particulars: protein: recombinant; tags: N-terminal GST; dsDNA, one strand shown. Put shortly:
as §1

CRX, sequence (O43186 whole entry): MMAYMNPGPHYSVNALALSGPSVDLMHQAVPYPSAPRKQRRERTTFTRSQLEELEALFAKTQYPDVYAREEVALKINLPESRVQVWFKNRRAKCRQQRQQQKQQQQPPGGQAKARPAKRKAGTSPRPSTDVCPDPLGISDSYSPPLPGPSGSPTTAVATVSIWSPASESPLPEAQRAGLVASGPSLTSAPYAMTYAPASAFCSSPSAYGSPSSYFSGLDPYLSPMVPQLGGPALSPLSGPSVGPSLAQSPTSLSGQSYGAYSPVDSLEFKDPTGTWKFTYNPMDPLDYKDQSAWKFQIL
HSF1, sequence (Q00613 whole entry): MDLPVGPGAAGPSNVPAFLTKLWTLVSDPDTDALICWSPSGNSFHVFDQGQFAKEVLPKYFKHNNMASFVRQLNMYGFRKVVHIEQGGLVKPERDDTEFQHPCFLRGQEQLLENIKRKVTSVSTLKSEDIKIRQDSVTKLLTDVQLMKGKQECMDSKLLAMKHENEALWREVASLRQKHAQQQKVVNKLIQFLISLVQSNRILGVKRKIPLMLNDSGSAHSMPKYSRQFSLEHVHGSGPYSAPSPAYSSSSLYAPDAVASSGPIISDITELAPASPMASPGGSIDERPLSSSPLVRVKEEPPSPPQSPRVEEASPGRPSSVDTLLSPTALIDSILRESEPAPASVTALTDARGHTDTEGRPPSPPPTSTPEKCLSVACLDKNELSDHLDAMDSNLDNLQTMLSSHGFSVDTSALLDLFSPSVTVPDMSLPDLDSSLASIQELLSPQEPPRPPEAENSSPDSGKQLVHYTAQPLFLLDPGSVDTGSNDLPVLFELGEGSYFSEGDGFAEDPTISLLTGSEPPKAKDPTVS
ETV5, sequence (P41161 whole entry): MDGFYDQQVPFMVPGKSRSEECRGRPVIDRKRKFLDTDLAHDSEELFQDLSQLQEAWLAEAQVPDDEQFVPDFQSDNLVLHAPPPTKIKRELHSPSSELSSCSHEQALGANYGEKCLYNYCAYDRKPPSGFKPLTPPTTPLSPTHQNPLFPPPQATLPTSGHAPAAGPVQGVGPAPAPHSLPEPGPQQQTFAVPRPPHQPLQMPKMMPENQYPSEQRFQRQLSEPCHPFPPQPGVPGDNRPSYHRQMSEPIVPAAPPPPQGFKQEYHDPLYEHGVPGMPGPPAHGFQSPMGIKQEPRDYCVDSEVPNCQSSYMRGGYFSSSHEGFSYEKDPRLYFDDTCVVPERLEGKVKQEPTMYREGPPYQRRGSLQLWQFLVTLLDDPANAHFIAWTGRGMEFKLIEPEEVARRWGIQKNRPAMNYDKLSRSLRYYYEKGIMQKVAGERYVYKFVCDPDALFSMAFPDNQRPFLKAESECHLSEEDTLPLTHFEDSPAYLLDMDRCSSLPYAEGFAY
ELF1, sequence (P32519 whole entry): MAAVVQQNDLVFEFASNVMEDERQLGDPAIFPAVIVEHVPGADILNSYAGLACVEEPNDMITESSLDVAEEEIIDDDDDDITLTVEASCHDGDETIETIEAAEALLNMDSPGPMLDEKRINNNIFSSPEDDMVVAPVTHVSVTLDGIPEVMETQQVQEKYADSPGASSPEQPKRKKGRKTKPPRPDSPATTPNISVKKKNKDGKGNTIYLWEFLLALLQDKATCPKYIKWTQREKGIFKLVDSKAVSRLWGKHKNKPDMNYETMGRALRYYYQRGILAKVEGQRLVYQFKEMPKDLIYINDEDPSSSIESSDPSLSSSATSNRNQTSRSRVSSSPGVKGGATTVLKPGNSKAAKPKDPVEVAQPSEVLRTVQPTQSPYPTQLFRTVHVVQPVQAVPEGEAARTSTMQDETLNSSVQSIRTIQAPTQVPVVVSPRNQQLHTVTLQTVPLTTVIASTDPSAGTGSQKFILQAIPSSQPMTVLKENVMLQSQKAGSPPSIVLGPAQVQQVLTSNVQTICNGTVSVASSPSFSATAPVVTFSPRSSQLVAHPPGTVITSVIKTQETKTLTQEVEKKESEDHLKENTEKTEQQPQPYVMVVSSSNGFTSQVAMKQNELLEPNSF
ETV1, sequence (P50549 whole entry): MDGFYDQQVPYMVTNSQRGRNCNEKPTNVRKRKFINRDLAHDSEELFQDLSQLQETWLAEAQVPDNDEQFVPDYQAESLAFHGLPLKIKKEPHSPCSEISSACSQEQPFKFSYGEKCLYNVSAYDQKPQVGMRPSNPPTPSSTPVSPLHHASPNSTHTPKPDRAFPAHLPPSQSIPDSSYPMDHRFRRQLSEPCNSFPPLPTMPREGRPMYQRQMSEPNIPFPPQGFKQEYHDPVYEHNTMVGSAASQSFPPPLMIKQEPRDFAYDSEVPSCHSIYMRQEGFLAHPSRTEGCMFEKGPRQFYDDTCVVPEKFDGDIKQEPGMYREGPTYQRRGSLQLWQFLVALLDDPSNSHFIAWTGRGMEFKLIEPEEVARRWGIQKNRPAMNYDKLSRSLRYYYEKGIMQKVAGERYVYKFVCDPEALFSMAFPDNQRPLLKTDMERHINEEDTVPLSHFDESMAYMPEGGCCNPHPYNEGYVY
ELF4, sequence (Q99607 whole entry): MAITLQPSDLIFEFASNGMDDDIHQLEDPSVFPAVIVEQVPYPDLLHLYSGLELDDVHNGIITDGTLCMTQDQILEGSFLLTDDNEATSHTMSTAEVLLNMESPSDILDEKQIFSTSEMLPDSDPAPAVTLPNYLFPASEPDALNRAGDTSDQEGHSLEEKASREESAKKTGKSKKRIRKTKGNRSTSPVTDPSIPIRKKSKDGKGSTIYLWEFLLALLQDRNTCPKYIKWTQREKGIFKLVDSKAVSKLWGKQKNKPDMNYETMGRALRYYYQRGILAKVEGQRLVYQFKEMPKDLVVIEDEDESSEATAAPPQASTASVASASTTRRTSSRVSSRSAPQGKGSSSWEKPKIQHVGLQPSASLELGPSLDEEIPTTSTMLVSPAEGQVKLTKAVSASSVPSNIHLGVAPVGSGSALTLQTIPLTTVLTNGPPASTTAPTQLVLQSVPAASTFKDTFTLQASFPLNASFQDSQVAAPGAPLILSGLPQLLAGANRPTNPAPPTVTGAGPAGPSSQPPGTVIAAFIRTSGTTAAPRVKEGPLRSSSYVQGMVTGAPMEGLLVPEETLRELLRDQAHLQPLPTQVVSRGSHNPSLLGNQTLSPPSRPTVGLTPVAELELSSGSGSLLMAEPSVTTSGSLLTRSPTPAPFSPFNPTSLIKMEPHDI
SPIB, sequence (Q01892 whole entry): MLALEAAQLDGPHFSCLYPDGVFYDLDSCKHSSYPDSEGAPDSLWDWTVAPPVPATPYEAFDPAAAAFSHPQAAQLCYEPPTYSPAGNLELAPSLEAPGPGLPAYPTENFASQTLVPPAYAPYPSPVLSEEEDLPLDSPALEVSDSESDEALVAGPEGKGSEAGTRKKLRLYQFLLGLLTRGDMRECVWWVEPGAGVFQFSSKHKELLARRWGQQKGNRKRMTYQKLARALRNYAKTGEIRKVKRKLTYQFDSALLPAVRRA

For GACATT, the binding signal with FLI1 was 1.16 fold enrichment (6-mer frequency, TF over GST control); in the test with ELK1, 1.17 fold enrichment (6-mer frequency, TF over GST control); with GABPA, 1.12 fold enrichment (6-mer frequency, TF over GST control); with ERG it was 1.15 fold enrichment (6-mer frequency, TF over GST control); in the test with ELF1, 1.16 fold enrichment (6-mer frequency, TF over GST control); in the test with EHF, 1.11 fold enrichment (6-mer frequency, TF over GST control). Moreover, the binding signal in the test with SPI1 was 1.13 fold enrichment (6-mer frequency, TF over GST control); with SPIB it was 1.16 fold enrichment (6-mer frequency, TF over GST control); in the test with ELK3, 1.02 fold enrichment (6-mer frequency, TF over GST control); with FEV, 1.13 fold enrichment (6-mer frequency, TF over GST control); with ETV5, 1.17 fold enrichment (6-mer frequency, TF over GST control); with HSF1 it was 1.09 fold enrichment (6-mer frequency, TF over GST control). The binding signal in the test with SPIC was 1.12 fold enrichment (6-mer frequency, TF over GST control); with ELF4 it was 1.14 fold enrichment (6-mer frequency, TF over GST control); with ELK4 it was 1.1 fold enrichment (6-mer frequency, TF over GST control); in the test with ETV2 it was 1.13 fold enrichment (6-mer frequency, TF over GST control); with ELF3 it was 1.16 fold enrichment (6-mer frequency, TF over GST control); in the test with CRX, 1.01 fold enrichment (6-mer frequency, TF over GST control). For the same sequence, the binding signal in the test with ETV1 was 1.26 fold enrichment (6-mer frequency, TF over GST control).
